From ChEMBL document CHEMBL4513216, “Probing the Open Global Health Chemical Diversity Library for Multistage-Active Starting Points for Next-Generation Antimalarials” (ACS Infect Dis, 2020) come the findings set out here.

Molecules are shown by their SMILES. In all, about 69,000 compounds went through this assay and about 8,600 (12%) showed an effect of 50% or more. This excerpt belongs to a sample that is enriched for strong results.

The test has as its system Plasmodium berghei. The experiment in a line: Screen against P. berghei liver stage (PbLuc), transformed with Luciferase, at 10uM. It counts as functional, HepG2. Conditions: tested at 10 uM.
Take `COc1cccc(-n2cc(CN(C)Cc3ccnc(C(C)C)n3)cn2)c1`: the INHIBITION is listed as 15.005%.
On to `Cc1cc(Cc2ccc(S(=O)(=O)N3CCCC3)cc2)c(=O)[nH]n1`, for which the INHIBITION is given as 20.9%.
The same measure for `CC(=O)c1ccc(S(=O)(=O)Nc2cnn(C3CCOCC3)c2)cc1`: -24.1%.
Turning to `Cc1ccsc1CN(CCCO)Cc1nc2ccccc2[nH]1`, the INHIBITION is reported as 23.2%.
Take `CN(CC1COc2ccccc2O1)C(=O)NCCCn1cccn1` (stereo not given): the INHIBITION worked out at -14.4%.
For the compound `COCc1cc(N(C)Cc2cnccn2)nc(C(C)(C)C)n1`, the INHIBITION stood at 62%.
Consider `Cc1nccn1[C@@H]1CC[C@@H](NC(=O)Cn2c(C)nc3ccccc32)[C@H]1O`, for which the INHIBITION is on record as 23.9%.
On to `C1CC(CN2CCOCC3(CCN(C4CCOCC4)C3)C2)CCO1` (stereo not given), for which the INHIBITION worked out at 40.9%.
Turning to `CCS(=O)(=O)N1CCCC2(CCCN2C(=O)c2cscn2)C1` (stereo not given), the INHIBITION was determined as 4.02%.
The same measure for `O=C(NCc1ccc2c(c1)OCO2)Nc1cccnc1N1CCCC1`: -4.94%; for `CC(O)(CNC(=O)c1cccnc1-n1cccn1)c1ccsc1` (stereo not given): 61.1%; for `O=c1n(CCNCc2cccc3ccccc23)nc2ccccn12`: 28.8%.
For the compound `CCOc1ccnc(N2CCN(Cc3ncccc3C)CC2)n1`, the INHIBITION is 27.9%.
Then `CC(C)CCN1C(=O)c2ccc(C(=O)NCCc3c[nH]cn3)cc2C1=O`, with 65.4%; and `Cc1n[nH]cc1CNC(C)c1cccc(N2CCCC2=O)c1` (stereo not given), with 0.643%.
Turning to `O=c1[nH][nH]cc1-c1ccnc(NCCc2cccc(O)c2)n1`, the INHIBITION is 63.4%.
In the case of `Cc1nnc(CN2CCN(CC(O)c3ccccc3)CC2)o1` (stereo not given), the INHIBITION came out at 4.71%.
For the compound `CN1CCN(C(=O)c2nc3c(s2)CCCN3C(=O)C2CC2)CC1`, the INHIBITION was found to be 37.9%.
With `COc1ccc(C2SC(C)=Nc3c2c(=O)[nH]n3C2CCCC2)cc1O` (stereo not given), the INHIBITION is reported as -6.09%.
Regarding `CN(CC(C)(CO)CO)C(=O)Nc1cc(F)cc(Cl)c1`, the INHIBITION came out at -35.9%.
Regarding `Cc1cnn(CC2CCCN2C(=O)c2cc(Cl)ccc2F)c1` (stereo not given), the INHIBITION was 22.9%.
Turning to `Cc1c(Cl)cccc1NC(=O)N1CCN(Cc2ccccn2)CC1`, the INHIBITION is 64.3%.
For the compound `CC(=O)c1cc(CC(=O)NCc2ccc(CN(C)C)cc2)cs1`, the INHIBITION was determined as 50.1%.
Then `CCNc1cc2c(nn1)CCN(C(=O)c1c(C)noc1C)C2`, with 14.1%; and `Cc1ccnc(OC[C@]23COC[C@H]2CN(C(=O)c2ccnn2C)C3)n1`, with 43.1%; and `CCC1(C)Cc2ccccc2-c2nc(NCCCO)nc(O)c21` (stereo not given), with 28.4%.
Consider `CCCn1cc(CN2CCCC2c2nccc(CN(C)C)n2)cn1` (stereo not given), for which the INHIBITION is given as 25.6%.
`CNc1nc2cn(CCc3ccc(F)cc3)c(=O)c-2c[nH]1`: the INHIBITION is 45.8%.
With `CCc1nc(C2CCCN(c3ncccn3)C2)no1` (stereo not given), the INHIBITION was -113%.
As for `Cc1nc(CN(C)CC2CCCN2c2cccnn2)oc1C` (stereo not given), the INHIBITION is reported as -27.8%.
Take `CN1C[C@H]2CC[C@@H](CC1=O)N2C(=O)c1cc2ccccc2[nH]c1=O`: the INHIBITION was found to be -7.53%.
For `Cc1cc(CN(C)Cc2ccccc2N2CCCCC2)n[nH]1`, the INHIBITION stood at 20.2%.
The same measure for `O=C(Cc1ccccc1F)NCC1CCN(CCN2CCOCC2)C1` (stereo not given): 64.7%.
As for `CC(C)Nc1nc(N2CCCC2)nc2c1CN(C(C)C)CC2`, the INHIBITION was 61.8%.
For the compound `COc1cc(NC(=O)NCc2nccn2C)ccc1Br`, the INHIBITION is recorded as 50.8%.
As to `O=C(NCCc1ccccn1)c1n[nH]c2c1CCC2`, the INHIBITION is -15.9%.
Regarding `Cc1cc(NC2CCc3ncnn3C2)n2nc(C(F)(F)F)nc2n1` (stereo not given), the INHIBITION is recorded as 26.9%.
For the compound `O=C(c1cc[nH]n1)N1CCCC1c1cnccn1` (stereo not given), the INHIBITION is 31.6%.
In the case of `Cc1csc(N2CCN(Cc3nccn3C)CC2C)n1` (stereo not given), the INHIBITION is reported as 30%.
Consider `NC(=O)c1ccc(C2CCCN2C(=O)Cn2nc3ccccc3n2)s1` (stereo not given), for which the INHIBITION is given as 19.4%.
`CCCS(=O)(=O)N1CC[C@H]2OCC[C@@]2(c2nnc(C)o2)C1`: the INHIBITION was 55.5%.
Regarding `CCc1nc(CN2CCN(CC(O)c3ccccc3)CC2)no1` (stereo not given), the INHIBITION is reported as 42%.
As for `C[C@@H](N)C(=O)N1CCC(c2[nH]ncc2-c2ccccc2)CC1`, the INHIBITION was 36.15%.
Consider `CN1CCCC[C@@H]2[C@H]1[C@@H](c1ccccc1)CCN2C(=O)c1cnccn1`, for which the INHIBITION is on record as 46.1%.
In the case of `CCn1nc(C)c(CN(C)S(=O)(=O)c2cnn(C)c2)c1C`, the INHIBITION was determined as 6.83%.
For `CN(C)C(=O)CN1CCCC12CCCN(c1ncc(F)cn1)C2` (stereo not given), the INHIBITION is reported as 8.31%.
For the compound `Cn1cnc(CNC(=O)c2ccccc2-n2cc(CN)cn2)c1`, the INHIBITION is on record as -5.71%.
On to `CN(C)CCN1CCO[C@@H]2CN(C(=O)Cc3ccsc3)CC[C@@H]2C1`, for which the INHIBITION is 51.2%.
For the compound `COCc1ncc(CN2CCC3(CCNC(=O)CC3)CC2)cn1`, the INHIBITION is listed as -47%.
`CCOCC(=O)N1CCC(C2CCN(Cc3ccc(Cl)cc3)C2)CC1` (stereo not given): the INHIBITION was 26.9%.
Then `CC(C)N1CCC2(C=C(C(=O)N(C)C)c3ccccc32)CC1`, with -41.6%; and `Cc1ccc(C2CN(CCCC#N)CCO2)c(C)c1` (stereo not given), with -3.47%.
For `Cc1cnnn1Cc1nnn2c1CN(Cc1cccs1)CCC2`, the INHIBITION was 45.8%.
For `Cc1cc(S(=O)(=O)N2CCCc3ccc(F)cc32)sc1C(=O)O`, the INHIBITION is given as 26.8%.
`Cc1cc(OC(F)F)c(C(=O)N2CCN(C3CC3)CC2)s1`: the INHIBITION is given as -3.47%.
